Experimental data as given in the supplement of paper PMC8728848.
Many of the other results were omitted from the sample, so the strongest signals are more common in it than they were.

Key:
Experiment in all cases: glycan array binding signal (z-score within array); higher = stronger binding
Settings in all cases: glycan notation: IUPAC condensed, linker removed
[1] = target: Fuc(a1-2)Gal
Method in brief: (§1)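 Glycan array binding is given as a within-array Z-score, which can be read as non-binding when negative. The arrays, 3228 of them, came from the Consortium for Functional Glycomics database and were retained only where the protein sequence was available. Z-scores were averaged across arrays of the same protein sequence at different concentrations or buffers and across linkers.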

[2] = target: Fuc(a1-2)Gal(b1-4)GlcNAc(b1-2)Man(a1-3)[Fuc(a1-2)Gal(b1-4)GlcNAc(b1-2)Man(a1-6)]Man(b1-4)GlcNAc(b1-4)GlcNAc
Method in brief: as §1

[3] = target: Fuc(a1-2)Gal6S(b1-3)GlcNAc
Method in brief: as §1

[4] = target: Fuc(a1-2)[Gal(a1-3)]Gal(b1-3)GalNAc
Method in brief: as §1

[5] = target: Fuc(a1-2)[Gal(a1-3)]Gal(b1-3)GalNAc(b1-3)Gal(a1-4)Gal(b1-4)Glc
Method in brief: as §1

[6] = target: Fuc(a1-2)[GalNAc(a1-3)]Gal(b1-3)GalNAc(b1-3)Gal(a1-4)Gal(b1-4)Glc
Method in brief: as §1

[7] = target: Fuc(a1-2)[GalNAc(a1-3)]Gal(b1-4)GlcNAc(b1-3)Gal(b1-4)GlcNAc(b1-3)Gal(b1-4)GlcNAc
Method in brief: as §1

[8] = target: Fuc(a1-3)[Gal(b1-4)]GlcNAc(b1-2)Man(a1-3)[Fuc(a1-3)[Gal(b1-4)]GlcNAc(b1-2)Man(a1-6)]Man(b1-4)GlcNAc(b1-4)[Fuc(a1-6)]GlcNAc
Method in brief: as §1

[9] = target: Fuc(a1-3)[Gal(b1-4)]GlcNAc(b1-3)GalNAc
Method in brief: as §1

[10] = target: Gal(a1-3)Gal(b1-3)GlcNAc(b1-3)GalNAc
Method in brief: as §1

[11] = target: Gal(a1-3)Gal(b1-3)[Fuc(a1-4)]GlcNAc(b1-2)Man(a1-3)[Gal(a1-3)Gal(b1-3)[Fuc(a1-4)]GlcNAc(b1-2)Man(a1-6)]Man(b1-4)GlcNAc(b1-4)GlcNAc
Method in brief: as §1

[12] = target: Gal(a1-3)Gal(b1-4)GlcNAc(b1-6)GalNAc
Method in brief: as §1

[13] = target: Gal(b1-3)GlcNAc(b1-3)Gal(b1-3)GlcNAc
Method in brief: as §1

[14] = target: Gal(b1-3)GlcNAc(b1-3)Gal(b1-4)GlcNAc
Method in brief: as §1

[15] = target: Gal(b1-3)GlcNAc(b1-3)Gal(b1-4)GlcNAc(b1-2)[Gal(b1-3)GlcNAc(b1-3)Gal(b1-4)GlcNAc(b1-6)]Man(a1-6)[Gal(b1-3)GlcNAc(b1-3)Gal(b1-4)GlcNAc(b1-2)Man(a1-3)]Man(b1-4)GlcNAc(b1-4)[Fuc(a1-6)]GlcNAc
Method in brief: as §1

[16] = target: Gal(b1-3)GlcNAc(b1-3)Gal(b1-4)GlcNAc(b1-3)Gal(b1-4)GlcNAc(b1-2)[Gal(b1-3)GlcNAc(b1-3)Gal(b1-4)GlcNAc(b1-3)Gal(b1-4)GlcNAc(b1-6)]Man(a1-6)[Gal(b1-3)GlcNAc(b1-3)Gal(b1-4)GlcNAc(b1-3)Gal(b1-4)GlcNAc(b1-2)Man(a1-3)]Man(b1-4)GlcNAc(b1-4)[Fuc(a1-6)]GlcNAc
Method in brief: as §1

[17] = target: Gal(b1-3)GlcNAc(b1-3)Gal(b1-4)GlcNAc(b1-6)[Gal(b1-3)GlcNAc(b1-3)]Gal(b1-4)Glc
Method in brief: as §1

[18] = target: Gal(b1-3)[Neu5Ac(b2-6)]GalNAc
Method in brief: as §1

[19] = target: Gal(b1-4)GlcNAc(b1-2)Man(a1-3)Man(b1-4)GlcNAc(b1-4)GlcNAc
Method in brief: as §1

[20] = target: Gal(b1-4)GlcNAc(b1-2)[Gal(b1-4)GlcNAc(b1-4)]Man(a1-3)[GlcNAc(b1-4)][Gal(b1-4)GlcNAc(b1-2)[Gal(b1-4)GlcNAc(b1-6)]Man(a1-6)]Man(b1-4)GlcNAc(b1-4)GlcNAc
Method in brief: as §1

[21] = target: Gal(b1-4)GlcNAc(b1-3)Gal(b1-4)GlcNAc(b1-2)Man(a1-3)[Gal(b1-4)GlcNAc(b1-3)Gal(b1-4)GlcNAc(b1-2)Man(a1-6)]Man(b1-4)GlcNAc(b1-4)[Fuc(a1-6)]GlcNAc
Method in brief: as §1

[22] = target: Gal(b1-4)GlcNAc(b1-3)Gal(b1-4)GlcNAc(b1-2)[Gal(b1-4)GlcNAc(b1-3)Gal(b1-4)GlcNAc(b1-6)]Man(a1-6)[Gal(b1-4)GlcNAc(b1-3)Gal(b1-4)GlcNAc(b1-2)Man(a1-3)]Man(b1-4)GlcNAc(b1-4)GlcNAc
Method in brief: as §1

[23] = target: Gal(b1-4)GlcNAc(b1-3)Gal(b1-4)GlcNAc(b1-2)[Gal(b1-4)GlcNAc(b1-3)Gal(b1-4)GlcNAc(b1-6)]Man(a1-6)[Gal(b1-4)GlcNAc(b1-3)Gal(b1-4)GlcNAc(b1-2)Man(a1-3)]Man(b1-4)GlcNAc(b1-4)[Fuc(a1-6)]GlcNAc
Method in brief: as §1

[24] = target: Gal(b1-4)GlcNAc(b1-6)Gal(b1-4)GlcNAc
Method in brief: as §1

[25] = target: Gal(b1-4)GlcNAc(b1-6)[Gal(b1-4)GlcNAc(b1-3)]GalNAc
Method in brief: as §1

[26] = target: Gal3S(b1-4)[Fuc(a1-3)]Glc6S
Method in brief: as §1

[27] = target: Gal3S(b1-4)[Fuc(a1-3)]GlcNAc6S
Method in brief: as §1

B1: LlpA (Burkholderia cenocepacia) (protein)
chain: MGSSHHHHHHSSGLVPRGSHKILGSNETLSAGNVVYSDNGQYHLAMQTDGNLVVYGPTGAVWQSQTSGSGGNRAVMQGDGNLVIYRADNTAAWSSKTAHPGAFLAVQDDGNVVIYWPRPAWASNTSDPATQQSAESKYLASGSTMSAGQTVTVAQYMLVFQADGNLVLYKNGGNPIWSTGTQGKGATYAVMQSDGNFVIYAGSTALWSTKTNGANGAQLVLQSDGNLVIYAPTAAWSTKFGLVTAPTSTSTSNNGPGSGICVGVCPPHPLNGNPFSPVGVGTTGLGFPTPGYPGAAF
[1]
  glycan array binding signal (z-score): 1.82
[2]
  glycan array binding signal (z-score): -0.314
[3]
  glycan array binding signal (z-score): 0.167
[4]
  glycan array binding signal (z-score): 0.017
[5]
  glycan array binding signal (z-score): -0.361
[6]
  glycan array binding signal (z-score): -0.271
[7]
  glycan array binding signal (z-score): 1.26
[8]
  glycan array binding signal (z-score): 2.08
[9]
  glycan array binding signal (z-score): 0.159
[10]
  glycan array binding signal (z-score): -1.16
[11]
  glycan array binding signal (z-score): 1.1
[12]
  glycan array binding signal (z-score): 0.692
[13]
  glycan array binding signal (z-score): -0.418
[14]
  glycan array binding signal (z-score): -0.526
[15]
  glycan array binding signal (z-score): 1.84
[16]
  glycan array binding signal (z-score): 0.703
[17]
  glycan array binding signal (z-score): 1.7
[18]
  glycan array binding signal (z-score): -0.687
[19]
  glycan array binding signal (z-score): 1.84
[20]
  glycan array binding signal (z-score): 0.349
[21]
  glycan array binding signal (z-score): 2.46
[22]
  glycan array binding signal (z-score): 0.339
[23]
  glycan array binding signal (z-score): 1.91
[24]
  glycan array binding signal (z-score): -0.14
[25]
  glycan array binding signal (z-score): 1.6
[26]
  glycan array binding signal (z-score): 1.83
[27]
  glycan array binding signal (z-score): 0.427
